From paper PMC7862700, “An all-to-all approach to the identification of sequence-specific readers for epigenetic DNA modifications on cytosine”

What was measured:
Assay in all cases: DAPPL (digital affinity profiling via proximity ligation, sequencing); 10 mM Tris-HCl pH 7.5, 50 mM NaCl, 1 mM DTT, 4% glycerol, room temperature, 30 min; GST-TFs on glutathione beads, 16-mer random dsDNA library, 0.1% formaldehyde crosslink after washing; high values mean tight binding
Settings in all cases: protein: recombinant; tags: N-terminal GST; dsDNA, one strand shown
FLI1 = biological target: T1, FLI1 (Homo sapiens, UniProt Q01543 1-452)
T1 sequence: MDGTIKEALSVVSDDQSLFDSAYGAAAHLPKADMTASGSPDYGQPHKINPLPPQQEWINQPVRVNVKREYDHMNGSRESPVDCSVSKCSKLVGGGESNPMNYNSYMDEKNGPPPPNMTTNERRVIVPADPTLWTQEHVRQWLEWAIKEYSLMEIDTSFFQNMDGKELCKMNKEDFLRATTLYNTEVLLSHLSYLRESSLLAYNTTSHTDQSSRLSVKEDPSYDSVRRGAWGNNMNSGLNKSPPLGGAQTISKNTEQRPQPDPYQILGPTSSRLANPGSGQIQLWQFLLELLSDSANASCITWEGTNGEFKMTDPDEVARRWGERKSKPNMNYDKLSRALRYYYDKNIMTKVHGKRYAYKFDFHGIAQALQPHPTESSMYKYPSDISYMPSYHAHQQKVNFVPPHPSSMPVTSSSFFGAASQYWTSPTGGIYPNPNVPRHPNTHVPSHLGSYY
Method in brief: (§1)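 GST fusions of human transcription factors were expressed in yeast and captured with glutathione beads. Once given DNA barcodes and pooled alongside a tag-only sample, they were incubated for 30 min at room temperature with 200 nmole of a random double-stranded 16-mer DNA library in Tris/NaCl/DTT/glycerol buffer, then washed, crosslinked (0.1% formaldehyde), proximity-ligated, PCR-amplified and sequenced on an Illumina NextSeq500. The binding signal of each hexamer is its read frequency for a factor divided by its frequency for the tag-only sample.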

ELK1 = biological target: T2, ELK1 (Homo sapiens, UniProt P19419 1-428)
T2 sequence: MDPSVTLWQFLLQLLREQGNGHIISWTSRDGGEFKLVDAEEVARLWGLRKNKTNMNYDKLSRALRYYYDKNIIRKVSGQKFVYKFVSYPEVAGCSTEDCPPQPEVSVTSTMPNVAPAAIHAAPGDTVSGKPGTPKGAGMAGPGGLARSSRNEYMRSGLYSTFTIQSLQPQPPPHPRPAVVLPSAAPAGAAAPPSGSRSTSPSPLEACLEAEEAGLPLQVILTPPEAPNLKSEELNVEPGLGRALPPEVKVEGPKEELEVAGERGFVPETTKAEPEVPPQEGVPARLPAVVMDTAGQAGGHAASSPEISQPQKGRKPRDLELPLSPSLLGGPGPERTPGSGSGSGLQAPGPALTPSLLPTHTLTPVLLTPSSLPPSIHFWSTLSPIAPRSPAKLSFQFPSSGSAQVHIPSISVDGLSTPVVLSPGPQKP
Method in brief: as §1

GABPA = biological target: T3, GABPA (Homo sapiens, UniProt Q06546 1-454)
T3 sequence: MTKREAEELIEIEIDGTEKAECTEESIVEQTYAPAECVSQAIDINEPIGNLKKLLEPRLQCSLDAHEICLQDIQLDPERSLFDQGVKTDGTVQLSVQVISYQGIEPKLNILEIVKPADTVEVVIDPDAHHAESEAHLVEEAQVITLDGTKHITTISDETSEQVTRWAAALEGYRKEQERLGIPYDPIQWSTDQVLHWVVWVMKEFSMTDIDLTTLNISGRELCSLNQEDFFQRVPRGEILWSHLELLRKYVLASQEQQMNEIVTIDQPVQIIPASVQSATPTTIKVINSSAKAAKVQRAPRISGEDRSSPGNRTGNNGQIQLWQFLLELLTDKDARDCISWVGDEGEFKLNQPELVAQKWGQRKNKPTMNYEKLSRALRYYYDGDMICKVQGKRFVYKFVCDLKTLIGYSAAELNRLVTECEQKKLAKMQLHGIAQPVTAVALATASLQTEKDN
Method in brief: as §1

ERG = biological target: T4, ERG (Homo sapiens, UniProt P11308 1-479)
T4 sequence: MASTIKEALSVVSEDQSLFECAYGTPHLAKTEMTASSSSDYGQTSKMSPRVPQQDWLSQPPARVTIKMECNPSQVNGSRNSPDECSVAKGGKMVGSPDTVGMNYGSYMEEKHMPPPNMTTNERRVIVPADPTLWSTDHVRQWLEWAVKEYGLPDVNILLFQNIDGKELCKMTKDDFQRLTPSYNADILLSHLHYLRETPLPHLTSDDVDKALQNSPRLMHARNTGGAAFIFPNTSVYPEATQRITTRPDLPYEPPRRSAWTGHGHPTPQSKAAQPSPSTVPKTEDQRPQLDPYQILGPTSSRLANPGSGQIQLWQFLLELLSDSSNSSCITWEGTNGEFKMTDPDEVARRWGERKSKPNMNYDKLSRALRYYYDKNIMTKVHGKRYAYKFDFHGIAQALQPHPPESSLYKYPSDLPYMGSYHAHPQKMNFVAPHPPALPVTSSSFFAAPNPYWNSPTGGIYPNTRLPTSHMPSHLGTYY
Method in brief: as §1

ELF1 = ELF1 (Homo sapiens, UniProt P32519 1-619)
Method in brief: as §1

EHF = biological target: T5, EHF (Homo sapiens, UniProt Q9NZC4 1-300)
T5 sequence: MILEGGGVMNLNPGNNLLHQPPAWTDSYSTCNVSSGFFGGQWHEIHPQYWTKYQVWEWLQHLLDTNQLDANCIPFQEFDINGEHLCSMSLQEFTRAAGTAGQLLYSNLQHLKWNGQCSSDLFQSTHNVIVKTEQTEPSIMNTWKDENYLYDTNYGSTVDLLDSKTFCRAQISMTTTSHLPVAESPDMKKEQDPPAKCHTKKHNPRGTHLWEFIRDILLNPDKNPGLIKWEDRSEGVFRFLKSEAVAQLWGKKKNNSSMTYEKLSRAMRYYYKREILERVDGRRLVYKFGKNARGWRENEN
Method in brief: as §1

SPI1 = SPI1 (Homo sapiens, UniProt P17947 1-270)
Method in brief: as §1

SPIB = SPIB (Homo sapiens, UniProt Q01892 1-262)
Method in brief: as §1

ELK3 = biological target: T6, ELK3 (Homo sapiens, UniProt P41970 1-407)
T6 sequence: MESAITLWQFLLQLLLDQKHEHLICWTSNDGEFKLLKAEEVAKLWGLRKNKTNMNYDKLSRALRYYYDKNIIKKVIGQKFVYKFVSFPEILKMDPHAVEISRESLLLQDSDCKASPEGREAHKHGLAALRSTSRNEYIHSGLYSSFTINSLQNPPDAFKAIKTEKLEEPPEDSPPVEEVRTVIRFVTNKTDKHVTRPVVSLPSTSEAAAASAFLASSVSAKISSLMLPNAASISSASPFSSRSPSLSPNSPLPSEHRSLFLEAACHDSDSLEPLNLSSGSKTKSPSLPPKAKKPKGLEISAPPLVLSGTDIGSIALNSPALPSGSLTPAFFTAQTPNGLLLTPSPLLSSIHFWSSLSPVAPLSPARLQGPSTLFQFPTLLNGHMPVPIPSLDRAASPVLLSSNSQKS
Method in brief: as §1

ELF1, sequence (P32519 whole entry): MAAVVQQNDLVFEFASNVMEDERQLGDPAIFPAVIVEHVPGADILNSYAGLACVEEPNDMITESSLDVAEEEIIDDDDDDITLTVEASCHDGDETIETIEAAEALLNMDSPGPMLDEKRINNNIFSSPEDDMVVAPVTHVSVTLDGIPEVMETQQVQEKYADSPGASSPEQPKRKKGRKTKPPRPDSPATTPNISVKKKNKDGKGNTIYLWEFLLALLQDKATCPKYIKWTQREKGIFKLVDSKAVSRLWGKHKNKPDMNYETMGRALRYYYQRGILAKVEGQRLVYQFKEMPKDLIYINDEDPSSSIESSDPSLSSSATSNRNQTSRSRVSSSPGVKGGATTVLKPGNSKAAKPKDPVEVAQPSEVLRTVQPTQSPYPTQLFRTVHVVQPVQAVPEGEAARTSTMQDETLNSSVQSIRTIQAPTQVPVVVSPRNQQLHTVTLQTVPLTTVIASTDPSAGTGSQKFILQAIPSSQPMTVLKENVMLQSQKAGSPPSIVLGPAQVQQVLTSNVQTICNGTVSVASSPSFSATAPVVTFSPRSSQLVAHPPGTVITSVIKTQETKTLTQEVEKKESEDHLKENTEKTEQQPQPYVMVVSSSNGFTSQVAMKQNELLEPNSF
SPIB, sequence (Q01892 whole entry): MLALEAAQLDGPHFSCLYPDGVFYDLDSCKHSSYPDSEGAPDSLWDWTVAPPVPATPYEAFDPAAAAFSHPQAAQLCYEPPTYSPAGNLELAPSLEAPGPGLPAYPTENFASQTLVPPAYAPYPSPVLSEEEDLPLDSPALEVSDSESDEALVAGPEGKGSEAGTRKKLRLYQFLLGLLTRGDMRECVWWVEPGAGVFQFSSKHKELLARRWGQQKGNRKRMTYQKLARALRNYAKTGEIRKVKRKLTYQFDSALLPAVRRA

Q: Which binding signal (FLI1) does the source give for TACGCG here?
A: Its binding signal is 1.12 fold enrichment (6-mer frequency, TF over GST control).

Q: And the binding signal (ELK1)?
A: The binding signal was 1.14 fold enrichment (6-mer frequency, TF over GST control).

Q: What about the binding signal (GABPA) of the same sequence?
A: The binding signal was 1.24 fold enrichment (6-mer frequency, TF over GST control).

Q: What about the binding signal (ERG) of the same sequence?
A: Its binding signal is 1.14 fold enrichment (6-mer frequency, TF over GST control).

Q: And the binding signal (ELF1)?
A: The binding signal was 1.12 fold enrichment (6-mer frequency, TF over GST control).

Q: And the binding signal (EHF)?
A: The binding signal was 1.06 fold enrichment (6-mer frequency, TF over GST control).

Q: And the binding signal (SPI1)?
A: The binding signal was 1.12 fold enrichment (6-mer frequency, TF over GST control).

Q: And the binding signal (SPIB)?
A: The binding signal was 1.13 fold enrichment (6-mer frequency, TF over GST control).

Q: And the binding signal (ELK3)?
A: The binding signal was 1.28 fold enrichment (6-mer frequency, TF over GST control).
